These sequences were tested on PPARg:RXRa 30nM:10nM, anti-RXR (NR concentration 30 nM, RXRa partner concentration 10 nM) (assay: PBM binding z-score (relative to random genomic background probes); higher = stronger binding; sequences stand for … in GC…GCGATTGACAGCGTAGAATGAAGG).
How it was run: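 The probes on custom Agilent 4×180K protein-binding microarrays were double-stranded, with 34-nt variable regions bearing direct-repeat seeds, single-nucleotide variants, half-site ablations and random human genomic background sequences. Incubation lasted 1 h with ligand-free nuclear receptor dimers in PBS pH 7.4, 2% milk, 0.02% Triton X-100, 1 mM DTT, 0.2 mg/mL BSA and 0.4 mg/ml salmon testes DNA. Antibodies against each partner (one per run) detected bound dimers, and fluorescence scans were regression-normalized. Binding z-scores take the random background probes as reference.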
For ATCTCTAGGTGAAGTTCAGTGAAAGATCGATAGA, the PBM binding z-score was 0.453. For CCGACTGGGGCAGAAAGTTTACCATACCATCCGG, the PBM binding z-score was -0.507. For ACAGACAGGTGATGAAGGTAACTAAGGCTATCAT, the PBM binding z-score was 0.045. For GCATGTAGATCAAGGTTAAGAAAGACTAAGCTAA, the PBM binding z-score was 0.418. TCTTGTAGATCAACAGGAGGTCAAGAAAGATCGA was tested, and the PBM binding z-score was 2.55. Work on CTTGCTAGGTCAATGGTCAGCTAAAGCAGCTCGC yielded a PBM binding z-score of 4.16. TCGAGTAGGTTCGTCGGGGCATTCAGCCAACATA was tested, and the PBM binding z-score was 0.955. Sequence ATCTCTGGGTAACAAGTTCAGTGAAAGAGAGGAC has a PBM binding z-score of 0.953. TAGCCCAGGTCAGATCGGGCCAGTATACGCTATA showed a PBM binding z-score of -0.392. In the case of TGTCAAAGTTCAATGGTAACGTAAGTATCCACAC, the PBM binding z-score is reported as 4.18. Work on CGAACGAGGGCATGAGTTGATAGCAAATGCCGAT yielded a PBM binding z-score of 0.0506. With CGTCCAAGGTCATAGGAGGTCAGGGAAGACAGAT the PBM binding z-score was 2.83. For GCTGCTTGGTCAACTGATGGTCAGCTAAAGCTCG, the PBM binding z-score was -1.15. ATCTCTAGGAAACCAAGTTCAGTGAATGCCGAAC showed a PBM binding z-score of 0.0428. Work on CCTGCTAGGTCATGGTCATCTAATCTACAGTATG yielded a PBM binding z-score of 0.662. Sequence TAGCCTATGTCATTGGGCCAGTATAGTACGCATC has a PBM binding z-score of 0.0263. Work on CGAACTAGGTCAGAACAGGACACTGAAGGATGAT yielded a PBM binding z-score of 1.8. In the case of GCTCGGAGGACAAGGTCAGATCTTTGTCCGTAGA, the PBM binding z-score is reported as -0.124. In the case of AGAATGAGGTTATTACGATCAGGGAATTGCGGTC, the PBM binding z-score is reported as 0.584. For TCATATACGTAAAAGGTGAAAGTCGGTGTGGTAA, the PBM binding z-score was 4.6. Work on CCTAGTGGGCCACGAAAGGTCATTGATTCAGTGA yielded a PBM binding z-score of 2.04. For TCTTGTAGTTCAATAGAGGTTAAGAAAGTGCGCT, the PBM binding z-score was 2.94. With ACAGACAGGTGATAAAGGTAACTCAGGCTATCAT the PBM binding z-score was 0.377. CCTACTGGGTCATCAGGTCATTGATATCAACGTT gave a PBM binding z-score of 4.45. TCATCTAGGTAAAAGGTGAAAGTCGGTGTGGTAA gave a PBM binding z-score of 8.75. With CAGCCTAGGTCAGGCCCAGTATAGGAGGAACGTT the PBM binding z-score was -0.32. AATACAGGGTCATCGTAAGCCAGAGTACGCACAG gave a PBM binding z-score of 2.84. Work on CCTACTGGGCCACGAACGGTCATTGATTCAGTGA yielded a PBM binding z-score of -0.262. GCGACTTGGGCAAAGCAGGTTACCATAAGGTTGG showed a PBM binding z-score of -0.654. TCTAGTAGGTTAGTCGGGGCATTCAGCCAACATA showed a PBM binding z-score of 2.88. AGAACGAGGGCACGCTCAGTTGATAGCAGAGTAG gave a PBM binding z-score of 0.279. Sequence CGTACTAGGTCATTGACAGGACAGTGAATAGTAA has a PBM binding z-score of 3.06. For ATCGAAAGGTCGAGGTGAGCATAGAGAAAGGGAA, the PBM binding z-score was 1.66. Sequence TCATATAGGTAAAGGTGCAAGTCGAACGATATGA has a PBM binding z-score of 4.82. Sequence TCTAGTTGGTCACGGAGGTCACTCACGACGGGTA has a PBM binding z-score of 3.29. GCGACTGGGGCATAAGCAGGTTACCATAACTTAA gave a PBM binding z-score of 0.29. Work on AATACAGGCTCATCGTAGGCCAGAGTACGCACAG yielded a PBM binding z-score of -0.133. In the case of CGTACAAGGTCAGCAGGTCAGTGAAAGCGACGTG, the PBM binding z-score is reported as 1.99. Sequence ACAGACAGGTGAGTGAAGGGAACTCAGCTGGACG has a PBM binding z-score of -0.652. In the case of CCTACTGGGCCAAAAAGGTCCTTGATGCCGATAA, the PBM binding z-score is reported as -0.0812.
